# According to PubChem BioAssay AID463215 (Sanford-Burnham Center for Chemical Genomics, 2010):
# About 2,900 (63%) of roughly 4,600 compounds were called active.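 The calls were made as follows: active = inhibition of yeast growth at or above a set limit in either of two replicates at 10 µM; inactive = the rest.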 So high a share suggests a set chosen from earlier hits. A selection follows.
# Assay: TIM10 isogenic control strain growth inhibition – single concentration, luminescence, S. cerevisiae, counter-screen for tim10-1 synthetic lethality project, confirmation (AID 463215);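 also: isogenic wild-type TIM10 control yeast grown in succinate dextrose medium; this counterscreen used the strain with wild-type TIM10; 0% = yeast with DMSO and 100% = medium wells lacking yeast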
# Settings: BacTiter-Glo luminescence, 24 h, at 10 µM, active compounds read high
row,Compound,inhibition
1,Cc1cc(C)nc(S/C=C/C(=O)c2ccccc2)n1,60.8% (active)
2,COc1cccc(CNc2nc(C(F)(F)F)nc3ccccc23)c1,27.1% (inactive)
3,N/C(=N\OC(=O)CCc1ccccc1)c1ccc(Cl)cc1,57.2% (active)
4,O=C(O)c1ccc(N/N=C/c2cn(-c3ccccc3)nc2-c2cccs2)cc1,64.8% (active)
5,CCCCC1(C(=O)OCC)NC(c2ccc(O)cc2)C2C(=O)N(c3ccccc3)C(=O)C21 (centres undefined),7% (inactive)
6,O=C(Oc1ccc(F)cc1)N1CCOCC1,-0.9% (inactive)
7,Cc1ccc(NC(=O)c2cccs2)cc1S(=O)(=O)N(C)C,-1.3% (inactive)
8,CCOC(=O)C1Sc2[nH]c(=O)sc2C(c2ccc(Cl)cc2)C1C(=O)OCC (centres undefined),48.2% (active)
9,COc1cc(NC(=O)c2cccs2)ccc1NC(=O)c1ccccc1Cl,5.7% (inactive)
10,COc1nc(NC2CCCCC2)nc(N2CCCCCC2)n1,-15.7% (inactive)
11,CN1C(=O)/C(=N/OC(=O)c2ccccc2Br)c2ccccc21,61.5% (active)
12,O=c1nc2s/c(=C\c3ccco3)c(=O)n2nc1Cc1ccccc1,56.5% (active)
13,Cc1nnnn1/C(=C\c1ccccc1)C(=O)OCC(=O)N1CC2(C)CC1CC(C)(C)C2 (centres undefined),50.7% (active)
14,c1ccc(-c2cn3c(n2)CCc2ccc4cccnc4c2-3)cc1,37% (active)
15,COc1ccc(C(=O)O/N=C(\N)Cc2ccc(Cl)cc2Cl)cc1OC,86.7% (active)
16,Nc1cccc(-c2cc(-c3ccccc3)nc(-c3cccc(N)c3)n2)c1,36.6% (active)
17,CCOC(=O)C(=Cc1ccccc1OC)C(=O)OCC,27.6% (inactive)

row,Compound,inhibition
1,COc1ccc(C(=O)Nc2ccccc2C(=O)N/N=C/c2ccc(O)c(OC)c2)cc1,93.3% (active)
2,CC[C@@H]1Cc2cc(O)ccc2C2=C1c1ccc(O)cc1C[C@H]2CC,66.3% (active)
3,O=C(NCCc1ccc(F)cc1)c1ccc(S(=O)(=O)N2CCCCC2)cc1,53.5% (active)
4,O=c1[nH]cnc2c1c(-c1ccccc1)cn2-c1ccc(F)cc1,-25.6% (inactive)
5,CC(=O)Cc1nsc(NC(=O)c2ccc(Cl)cc2Cl)n1,17.2% (inactive)
6,O=C(/C=C/Sc1ncn[nH]1)c1ccc(Cl)cc1,79% (active)
7,CC(C)(CCl)C(=O)Nc1ccc(Sc2ccc(F)cc2)cc1,41% (active)
8,C/C(=N/NC(=S)Nc1ccccc1)c1ccc2c(c1)OCO2,38.8% (active)
9,COc1ccc2[nH]cc(/C=C(/C#N)S(=O)(=O)c3ccccc3)c2c1,38% (active)
10,N#CC1(C#N)C(C(=O)C23CC4CC(CC(C4)C2)C3)C12CCOCC2 (centres undefined),26.6% (inactive)
11,Cc1ccccc1-c1nc(C#N)c(NCc2ccco2)o1,11.5% (inactive)
12,CN(C)CCN(C(=O)C1=COCCO1)c1nc2ccc(Cl)cc2s1,69.3% (active)
13,O=S(=O)(NC1CCCCC1)c1ccc(F)c2ccccc12,29.4% (inactive)
14,O=C1c2ccccc2C(=O)N1CC1c2ccccc2CCN1S(=O)(=O)c1ccccc1 (centres undefined),22.5% (inactive)
15,N/C(Cc1ccc([N+](=O)[O-])cc1)=N\OC(=O)COc1ccc2ccccc2c1,51% (active)
16,CC1=C/C(=N\OS(=O)(=O)c2ccccc2)C=CC1=O,-32.8% (inactive)
17,Cc1csc(NC(=S)Nc2cccc(Cl)c2)n1,9.5% (inactive)
